The structures appear in SMILES notation. Counter-ions that a name gives are not always drawn.

The assay deals with Vero E6 infected with SARS-CoV-2. In words: morphology score (similarity to uninfected cells); higher = more like uninfected cells. The following applies: 24 h.
Consider `CC(C)NC(=N)NC(=N)Nc1ccc(Cl)cc1` [proguanil] (10 µM), for which the morphology score is -0.0553. For `N[C@@H](C[C@@H](F)C(=O)O)C(=O)O` (10 µM), the morphology score is 0.0323. Then `CCNC(=O)C[C@@H]1N=C(c2ccc(Cl)cc2)c2cc(OC)ccc2-n2c(C)nnc21` (10 µM), with -0.0652. `CCCC(CCC)C(=O)Nc1ccn([C@@H]2O[C@H](CO)[C@@H](O)C2(F)F)c(=O)n1` (0.833333 µM): the morphology score worked out at 0.0484. The compound `c1ccc2c(c1)CCC[C@H]2Nc1nc2ccccc2[nH]1` (10 µM) registered a morphology score of 0.268. The compound `CN=c1nc(-c2ccccc2)n(-c2ccccc2)s1` (10 µM) gave a morphology score of -0.0414.

The compound `C=CC(=O)Nc1cccc(Oc2nc(Nc3ccc(N4CCN(C)CC4)cc3)nc3ccsc23)c1` [olmutinib] (0.833333 µM) came in with a morphology score of -0.0965. `CC(C)[C@H](CO)Nc1nc(Nc2cccc(Cl)c2)c2ncn(C(C)C)c2n1` [purvalanol-A] (0.833333 µM) had a morphology score of -0.028.

Turning to `CN(C)C(=O)COC(=O)Cc1ccc(OC(=O)c2ccc(NC(=N)N)cc2)cc1` [Camostat mesylate] (10 µM), the morphology score came out at 0.0371.

For `CCOc1nc2cccc(C(=O)OCc3oc(=O)oc3C)c2n1Cc1ccc(-c2ccccc2-c2noc(=O)[nH]2)cc1` [azilsartan-medoxomil] (10 µM), the morphology score is -0.168.

Compound `CCC(=O)Nc1cccc(Oc2nc(Nc3ccc(N4CCN(C)CC4)cc3OC)ncc2Cl)c1` (10 µM) came in with a morphology score of 0.0191. Then `CCc1c(O)cc(O)c(C(=O)c2ccc(OCCN3CCOCC3)c(OC)c2)c1CC(=O)N(CCOC)CCOC` (10 µM), with -0.0338; and `NC(=O)c1cccc(-c2cccc(OC(=O)NC3CCCCC3)c2)c1` (10 µM), with 0.00303; and `N#Cc1cc(CN2CCC(Nc3ncnc4sc(Cl)cc34)CC2)ccc1F` (10 µM), with -0.299.

`CN1CCN(c2nc(C3=C(c4c[nH]c5ccccc45)C(=O)NC3=O)c3ccccc3n2)CC1` [sotrastaurin] (10 µM): the morphology score was 0.0619. With `Cc1ccc(/C(=C\CN2CCCC2)c2cccc(/C=C/C(=O)O)n2)cc1` [acrivastine] (10 µM), the morphology score is -0.036. `O=C1c2ccccc2S(=O)(=O)N1CCCCN1CCN(c2ncccn2)CC1` [ipsapirone] (10 µM) showed a morphology score of -0.0209. As to `COc1ccc2cc([C@H](C)C(=O)O)ccc2c1` [naproxen] (10 µM), the morphology score was -0.0223. `CC(=O)O[C@H]1C[C@@]2(C)[C@@H](C[C@@H](O)[C@H]3[C@@]4(C)CC[C@@H](O)[C@@H](C)[C@@H]4CC[C@@]32C)/C1=C(\CCC=C(C)C)C(=O)O` [fusidic-acid] (10 µM) displayed a morphology score of 0.063.

Consider `O=C(OCCN1CCOCC1)C1(c2ccccc2)CCCCC1` (10 µM), for which the morphology score was -0.00229.

The compound `CS(=O)(=O)c1ccc(C2=C(c3ccccc3)C(=O)OC2)cc1` [rofecoxib] (10 µM) came in with a morphology score of 0.0705. In turn, `COc1ccc(CN(C(=O)[C@@H](N)Cc2c(C)cc(C(N)=O)cc2C)[C@@H](C)c2ncc(-c3ccccc3)[nH]2)cc1C(=O)O` [eluxadoline] (10 µM) displayed a morphology score of 0.15. Turning to `O=C(c1ccc(OCCN2CCCCC2)cc1)c1c(-c2ccc(O)cc2)sc2cc(O)ccc12` [raloxifene] (0.833333 µM), the morphology score worked out at 0.0812.

The compound `NCCNc1ccc(NCCN)c2c1C(=O)c1ccncc1C2=O` [pixantrone] (10 µM) returned a morphology score of 0.328. For the compound `COc1ccc2c(c1)c(CC(=O)O)c(C)n2C(=O)c1ccc(Cl)cc1` [indomethacin] (10 µM), the morphology score worked out at 0.0755. Turning to `NC(=O)c1nc(F)cnc1O` [favipiravir] (10 µM), the morphology score was 0.0924.

Regarding `O=C1C(=Cc2cccnc2)C(=O)c2ccccc21` (10 µM), the morphology score amounted to 0.19. `CCCC(=O)O[C@]1(C(=O)CO)CC[C@H]2[C@@H]3CCC4=CC(=O)CC[C@]4(C)[C@H]3[C@@H](O)C[C@@]21C` [hydrocortisone-butyrate] (10 µM): the morphology score is -0.0651.

For the compound `Clc1cccc2c1CN(C1=NCCN1)C2` (10 µM), the morphology score was 0.132. For the compound `CC(C)n1nc(-c2cc3cc(O)ccc3[nH]2)c2c(N)ncnc21` (10 µM), the morphology score is -0.0614. On to `N[C@@H](Cc1ccc(O)cc1)C(=O)NCC(=O)NCC(=O)O` (10 µM), for which the morphology score is -0.0946. Take `NC(N)=O` [urea] (10 µM): the morphology score was -0.168. The value for `CN1[C@H]2C[C@H](OC(=O)[C@H](CO)c3ccccc3)C[C@@H]1[C@@H](O)C2` [anisodamine] (10 µM) was -0.00951. For the compound `CCCc1nc2c(C)cc(-c3nc4ccccc4n3C)cc2n1Cc1ccc(-c2ccccc2C(=O)O)cc1` [telmisartan] (10 µM), the morphology score is 0.215. For the compound `O=S(=O)(c1ccccc1)N(CC(F)(F)F)c1ccc(C(O)(C(F)(F)F)C(F)(F)F)cc1` (10 µM), the morphology score stood at 0.0275. Turning to `Cc1cc(SCc2sc(-c3ccc(C(F)(F)F)c(F)c3)nc2C)ccc1OCC(=O)O` (10 µM), the morphology score was 0.143.

The compound `CC(=O)N(O)C/C=C/c1cccc(Oc2ccccc2)c1` (10 µM) had a morphology score of 0.0937. On to `CC(=O)NCCc1c(Cc2ccccc2)[nH]c2ccccc12` [luzindole] (10 µM), for which the morphology score worked out at 0.0073.

In the case of `O=C(Nc1ccc(OC(F)(F)F)cc1)c1sccc1NCc1ccnc2ccccc12` (10 µM), the morphology score was 0.0678. For the compound `N#CC(C#N)=Cc1ccc(O)c(O)c1` [tyrphostin-AG-18] (10 µM), the morphology score was 0.204.

These data come from the supplement of paper PMC13380429.
